Bioassay records deposited in PubChem by National Center for Advancing Translational Sciences (NCATS).
KinaseGlo FLuc – counter-screen: inhibitors of Kinase-Glo firefly luciferase; Q27757; Kinase-Glo luciferase, ATP luminescence, 8 min; Potency, µM (series often up to 38.3 µM), without a hit: at the highest dose activity change, negative = inhibition, usual class: inhibitors; hit rate 0.28% among 200,000; AID 1379; further: on the % scale 0 is the no-effect control and ±100 the full control effect; nearly all actives have a fitted effect of over 60% in size
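Compounds were added to a substrate mix at pH 7.2 (50 mM imidazole, 10 uM ATP, within the enzyme's linear range), followed by Kinase-Glo detection reagent; luminescence was measured after 8 minutes at ambient temperature.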
NPC1 promoter act – NPC1 promoter activation; Huh7 NPC1 promoter luciferase reporter, 24 h; Potency, µM (series often up to 9.22 µM), without a hit: at the top dose activation, actives largely listed as activators; hit rate 2.4% among 320,000; AID 485313; further: % of control where 0% means no effect; nearly all actives have a fitted effect of over 60% in size
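Cells: Huh7 expressing luciferase under the NPC1 promoter, 1500/well. Seeded 2 h, compound added, incubated 24 h at 37 °C. Luciferase reagent, 10 min ambient, then luminescence.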
Rab9 prom act – Rab9 promoter activation. Huh7 Rab9 promoter-luciferase reporter, luminescence, 24 h. Potency, µM (series often up to 9.22 µM), inactives show top-dose activation, negative = inhibition, most hits filed as activators. hit rate 2.8% among 320,000; further: % of control where 0% means no effect; nearly all actives have a fitted effect of over 60% in size
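Quantitative HTS format; Huh7 Rab9-luciferase reporter cells (1500/well) receive compound 2 h post-plating, incubate 24 h at 37 °C, then get luciferase reagent for 10 min before luminescence reading.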
FLuc modulator – firefly luciferase modulation, counter-screen for miR-21 project | Potency, µM (highest dose often 57.5 µM), inactives show at the highest dose activity change, negative = inhibition, actives largely listed as inhibitors | AID 588342 | hit rate 6.9% among 360,000 | purified FLuc, Km substrates, luminescence inhibition | P08659;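 further: plate controls were vehicle for no effect and reference inhibitor for full effect; nearly all actives have a fitted effect of over 55% in size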
Target sequence (P08659 whole entry, looked up): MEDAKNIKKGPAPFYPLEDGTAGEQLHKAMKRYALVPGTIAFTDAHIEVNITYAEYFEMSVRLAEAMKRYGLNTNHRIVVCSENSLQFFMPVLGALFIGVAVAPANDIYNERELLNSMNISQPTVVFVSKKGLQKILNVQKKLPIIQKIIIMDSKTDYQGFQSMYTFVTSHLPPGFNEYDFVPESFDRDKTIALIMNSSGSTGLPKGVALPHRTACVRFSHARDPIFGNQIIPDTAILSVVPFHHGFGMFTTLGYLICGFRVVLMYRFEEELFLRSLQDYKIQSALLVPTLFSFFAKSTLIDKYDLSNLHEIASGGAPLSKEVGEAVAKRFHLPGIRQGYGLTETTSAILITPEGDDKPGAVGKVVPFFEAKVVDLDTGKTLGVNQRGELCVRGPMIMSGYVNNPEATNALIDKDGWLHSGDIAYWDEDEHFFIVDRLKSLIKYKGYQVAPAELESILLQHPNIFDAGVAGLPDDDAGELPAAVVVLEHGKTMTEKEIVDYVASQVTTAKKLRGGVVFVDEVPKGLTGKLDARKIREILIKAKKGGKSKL
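Purified P. pyralis luciferase (10nM final) with 10uM D-luciferin and 10uM ATP (Km levels) in 50mM Tris acetate pH 7.5, 10mM Mg acetate, 0.01% Tween-20, 0.05% BSA; qHTS 6-point titration, ~60 µM downward; luminescence read.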
SMN2 splice enh – increases expression of the SMN2 splice variant. HEK293 SMN2-luciferase splicing reporter, luminescence, 30-36 h. Potency, µM (highest dose often 46.1 µM), for the others: at the highest dose activity change, positive = activation, most hits filed as activators. hit rate 2.8% among 210,000; further: % of control where 0% means no effect; nearly all actives have a fitted effect of over 55% in size
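HEK293 cells carry an SMN2 […]–luciferase reporter in which exon 7 inclusion puts luciferase in frame. Cells were plated 10-12 h before compound addition, then incubated 30-36 h at 37C. ONE-Glo luminescence was read; sodium butyrate at 4.5 mM final served as control.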
ELG1 genotox – induces genotoxicity in HEK293T cells with luciferase-tagged ELG1; Potency, µM (titrated, usually from 46 µM), inactives show top-dose activity change, positive = activation, hits mostly activators; HEK293T ELG1-luciferase reporter, luminescence, 16 h; AID 504466; hit rate 1.3% among 330,000; further: % of control where 0% means no effect; nearly all actives have a fitted effect of over 60% in size
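Step 1: seed 2,000 HEK293T ELG1-luciferase cells per well. Step 2: add compound or DMSO, incubate 16 hr at 37 °C. Step 3: ONE-Glo, 30 min at room temperature, read luminescence.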
Active calls of the source: *; ? = inconclusive; / = no result shown; [ ] = another dose, or the depositor's remark. Rows were chosen to be rich in hits. Some 7.3% of all compounds tested hit in one or more screens of this group. The call rests on the fitted dose curve; in most records, active means well fitted curve in the direction sought with a large enough effect; inconclusive means small, poorly fitted or top-dose-only effect, or another doubt; inactive means no such curve, though single readings can be large; an effect the other way counts as inactive or inconclusive. Potency means the concentration at half of the fitted maximal effect.

SMILES	KinaseGlo FLuc	NPC1 promoter act	Rab9 prom act	FLuc modulator	SMN2 splice enh	ELG1 genotox
Cc1cc(Cl)ccc1OCC(=O)Nc1ccccc1CO	2%	23%	15%	21µM*	25%	?
COc1ccc(-n2cc3ccc([N+](=O)[O-])cc3n2)cc1	/	0.71µM*	0.45µM*	0.95µM*	/	?
O=C(COc1ccccc1)Nc1ncn[nH]1	/	13%	11%	-13%	/	8%
CCCCC(=O)N1CCN(c2nc3c(C)c(C)ccc3s2)CC1	/	/	/	3%	/	/
CCCCN(C)C(=O)c1cc2cc3ccc(OC)cc3nc2s1	?	0.5µM*	0.45µM*	0.76µM*	6.3µM*	?
CSc1ccccc1NC(=O)c1ccc(N2CCCC2=O)cc1	/	?	?	15µM*	/	?
CCC(=O)Nc1ccc(NC(=O)c2cc3ccccc3o2)cc1	-8%	?	?	?	?	9%
O=C(C1COc2ccccc2O1)N1CCc2ccccc21 (stereo unspecified)	-3%	3.5µM*	3.5µM*	21µM*	11%	?
CC(=O)c1ccc(NC(=O)N2CCc3ccccc3C2)cc1	0%	21%	?	?	22µM*	24%
O=C(NC1CCCCC1)c1n[nH]c2c1CCCCC2	/	?	0.089µM*	0.38µM*	/	?
CCOC(=O)C(=O)Nc1ccc(F)cc1	-7%	7%	-1%	-11%	4%	-4%
O=S(=O)(Cc1cc(-c2ccccc2)no1)c1ccccc1	2%	?	?	27µM*	?	?
CCOc1ccccc1NC=C1C(=O)OC(C)(C)OC1=O	-3%	17%	2%	?	-4%	-1%
Cc1ccc(NC(=O)CN(C)C(=O)CSc2nnc(NC(C)C)s2)cc1	/	12%	2%	0%	/	4%
CCOc1cc(C(=O)NCC(c2ccc(N(C)C)cc2)N2CCOCC2)cc(OCC)c1OCC (stereo unspecified)	/	/	/	2%	/	/
CC(=O)N1c2ccc(N=Cc3cc(Br)cc(Br)c3O)cc2CC1C (stereo unspecified)	/	-3%	1%	9.5µM*	/	2%
COC(=O)c1cc(-c2ccc(Cl)cc2Cl)n[nH]1	-1%	1%	-2%	15µM*	21%	?
O=C(NCCc1ccc2c(c1)OCCO2)c1ccccn1	/	2.2µM*	2µM*	12µM*	/	?
CCc1ccc2oc(C(=O)NCc3ccc(S(N)(=O)=O)cc3)c(C)c2c1	3%	14%	21%	4%	-7%	?
Cc1cc(C)nc(N2CCC(C(=O)NNC(=O)Cc3ccccc3)CC2)n1	/	0%	-1%	0%	/	0%
COc1ccc(CNC(=O)CCC(=O)N2CC3CCCN3c3ccccc32)cc1 (stereo unspecified)	/	/	/	-2%	/	/
CCOc1ccccc1NC(=O)C1CCCN(S(=O)(=O)c2cccs2)C1 (stereo unspecified)	/	/	/	1%	-38%	/
O=C(Nc1ccc(-c2cn3ccccc3n2)cc1)c1ccc(Cl)cc1	-2%	?	27%	-18%	?	2%
Cc1ccc(CNc2nc(C)cs2)cc1	/	2µM*	1.1µM*	6µM*	/	1µM*
O=C(CSCc1ccco1)N1CCc2ccccc21	/	2.8µM*	3.5µM*	9.5µM*	/	?
SMILES	KinaseGlo FLuc	NPC1 promoter act	Rab9 prom act	FLuc modulator	SMN2 splice enh	ELG1 genotox
O=C(COC(=O)c1ccc2ncsc2c1)Nc1cccc(Cl)c1	/	-30%	-2%	0%	/	0%
Cc1c(CC(=O)O)c(=O)oc2cc3oc4c(c3cc12)CCCC4	/	0%	-2%	27µM*	/	4%
CCCCOc1ccc(C(=O)Nc2cccc(C)n2)cc1	-19%	3.5µM*	?	3µM*	?	13%
COC(=O)c1cnn(-c2cc(Oc3ccccc3)ncn2)c1N	/	?	2.5µM*	?	/	?
O=C(OCC#CCSc1nnc(-c2cccc3ccccc23)s1)c1cccs1	/	1%	-2%	4%	/	/
O=C(CSc1nc(-c2ccccc2)no1)N1CCCCC1	/	/	/	24µM*	25%	/
Cc1c(C)c2c(c(C)c1O)CCC(C)(COc1ccc(Cc3sc(=O)[nH]c3O)cc1)O2 (stereo unspecified)	2%[39.9 µM]	/	/	/	/	/
O=S(=O)(O)n1ccnc1 (tested in a mixture with another compound)	0%[7.66 µM]	/	/	/	-17%[9.22 µM]	/
COc1ccc(-c2csc(NC3OC(=O)c4c3ccc(OC)c4OC)n2)cc1OC (stereo unspecified)	/	-23%	-4%	-6%	/	6%
CC(=O)c1c(C)[nH]c(-c2ccccc2)c1C	-2%	2%	-5%	?	?	?
Cn1cc(/C=N/Nc2ccccc2)c2ccccc21	-2%	14%	?	13µM*	?	?
COc1ccccc1NC(=O)COc1ccc2c(c1)OCO2	/	?	-39%	15µM*	/	?
COc1ccc(-c2cc(C(=O)Nc3nc4ccccc4s3)c3ccccc3n2)cc1OC	-4%	-2%	0%	17µM*	-35%	-4%
c1ccc(-c2cc3nccc(-c4ccccn4)n3n2)cc1	/	2.5µM*	2.2µM*	9.5µM*	/	?
Cc1cc(C)cc(NC(=O)C2CCCN(c3cnccn3)C2)c1 (stereo unspecified)	/	/	/	1%	1%	/
O=C(N/N=C/c1ccc(O)cc1)c1cc(C2CC2)[nH]n1	/	0%	2%	-18%	/	4%
CN(C)c1ccc(NC(=O)c2ccc([N+](=O)[O-])cc2Cl)cc1	-2%	2.5µM*	3.2µM*	4.3µM*	10µM*	?
CCOc1ccc(NC(=O)CC2C(=O)N(c3cccc(C)c3)C(=O)N2Cc2cccs2)cc1 (stereo unspecified)	/	/	/	1%	/	/
CCN(CC)Cc1c(O)ccc2c(=O)c(-c3ccc4c(c3)OCCO4)coc12	-3%	2%	-10%	2%	-6%	4%
COc1ccc(-c2nc3c4ccccc4n(CC(=O)N4CCN(c5ccccc5F)CC4)c(=O)n3n2)cc1	/	/	/	-5%	/	/
Cc1ccc(N2CCN(C(=O)Cn3ncc4c([nH]c5ccc(C)cc54)c3=O)CC2)c(C)c1	/	/	/	-1%	/	/
Cc1ccc(NC(=O)CSc2nc3ccc(NC(=O)c4cccc(Cl)c4)cc3s2)c(C)c1	/	/	/	3%	/	/
COc1ccc(Nc2nc(-c3cccnc3)cs2)c(OC)c1	/	3.5µM*	?	21µM*	/	1%
COc1cccc(C(=O)Nc2ccc(NC(=O)C3CC3)nc2)c1	/	-2%	3%	-2%	/	3%
COc1ccc(C(=O)Nc2nc(-c3nnn(-c4ccc(C(C)C)cc4)c3C)ns2)cc1	/	/	/	-3%	/	/
Cn1c(-c2cc3ccc(OC(=O)C(C)(C)C)cc3oc2=O)nc2ccccc21	3%	?	?	?	?	?
Cc1cc(N)n(-c2ccc3ccccc3c2)n1	-14%	25%	?	17µM*	?	?
COc1ccc(C2=Nn3c(nnc3-c3ccncc3)SC2)cc1OC	-2%	-3%	-5%	1%	10µM*	15%
COc1ccc2cc(-c3ccon3)ccc2c1	/	?	?	3µM*	/	?
O=C(NC1CCCCCC1)C(=S)NC1CCCCC1	-5%	2.5µM*	-4%	5.4µM*	-36%	?
